Results published in PubChem BioAssay (NCATS).
Inconclusive results are not listed. Calls of active or inactive are those of the source. The call rests on the fitted dose curve; in most records, active means well fitted curve in the direction sought with a large enough effect; inconclusive means small, poorly fitted or top-dose-only effect, or another doubt; inactive means no such curve, though single readings can be large; an effect the other way counts as inactive or inconclusive.

target: Rap guanine nucleotide exchange factor 4 (Homo sapiens) (UniProt Q8WZA2); experiment: Confirmatory qHTS for agonist of cAMP-regulated guanine nucleotide exchange factor 4 (EPAC2) (AID 1645884); details: EPAC2 GEF activity, Rap1B-BODIPY-GDP fluorescence; series mostly up to 154 µM; activation: at the top concentration;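 further: nucleotide exchange releases bodipy-GDP from Rap1 and this lowers its fluorescence; on the % scale 0 is the no-effect control and ±100 the full control effect; nearly all actives have a fitted effect of over 65% in size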
Sequence (Q8WZA2 whole entry, looked up): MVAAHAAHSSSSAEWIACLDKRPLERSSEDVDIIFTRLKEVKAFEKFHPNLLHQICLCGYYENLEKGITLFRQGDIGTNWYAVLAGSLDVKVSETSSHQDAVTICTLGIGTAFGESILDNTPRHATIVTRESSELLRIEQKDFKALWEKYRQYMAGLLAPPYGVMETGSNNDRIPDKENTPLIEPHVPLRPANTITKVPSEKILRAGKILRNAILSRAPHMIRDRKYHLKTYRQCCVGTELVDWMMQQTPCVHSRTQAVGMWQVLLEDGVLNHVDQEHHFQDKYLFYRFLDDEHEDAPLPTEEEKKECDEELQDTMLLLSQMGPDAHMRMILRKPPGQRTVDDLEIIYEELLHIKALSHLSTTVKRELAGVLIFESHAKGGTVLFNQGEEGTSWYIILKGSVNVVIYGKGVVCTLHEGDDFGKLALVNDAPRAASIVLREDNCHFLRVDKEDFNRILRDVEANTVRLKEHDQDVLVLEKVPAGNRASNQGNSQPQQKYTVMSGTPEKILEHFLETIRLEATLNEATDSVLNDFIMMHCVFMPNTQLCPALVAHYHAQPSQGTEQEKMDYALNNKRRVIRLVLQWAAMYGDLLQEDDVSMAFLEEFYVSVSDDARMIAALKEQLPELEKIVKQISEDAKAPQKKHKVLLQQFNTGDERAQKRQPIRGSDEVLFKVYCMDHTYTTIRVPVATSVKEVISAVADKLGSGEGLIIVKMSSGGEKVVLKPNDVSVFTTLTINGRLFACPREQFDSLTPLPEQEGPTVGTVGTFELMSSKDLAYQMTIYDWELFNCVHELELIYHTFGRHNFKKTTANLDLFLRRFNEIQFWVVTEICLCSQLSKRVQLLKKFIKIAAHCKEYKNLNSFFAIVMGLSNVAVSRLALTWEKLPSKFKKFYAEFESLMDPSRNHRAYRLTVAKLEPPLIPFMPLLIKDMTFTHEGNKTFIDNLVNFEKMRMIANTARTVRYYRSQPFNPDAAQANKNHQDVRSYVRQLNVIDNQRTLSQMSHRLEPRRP

Compound | activation
C[n+]1cccc2c(Br)ccc([O-])c21 | 7.91% (inactive)
Cc1cc(Cl)ccc1Oc1ccccc1C(=O)CC#N | 0% (inactive)
C#Cc1ccc([C@@H]2C=C(C(=O)NCc3ccccc3)O[C@H](OCC)[C@H]2CCCO)cc1 | -1.23% (inactive)
COc1ccc(C)cc1NC(=O)c1ccc2c(SCC(=O)O)c3c(nc2c1)CCCC3 | 1.6% [at 83.8 µM, percent relative to cAMP agonist control] (inactive)
Cc1ccc(-c2ccc(CN3C(C(C)C)C(=O)N(Cc4cn(CCC5OCCO5)nn4)CCS3(=O)=O)cc2)c(C)c1 (stereo not drawn) | 19.2% (inactive)
Cc1nc2c(OCc3ccc(C(F)(F)F)cc3)cccn2c1N(C)Cc1cccs1 | -22.8% (inactive)
CCCCC1CC2=C(C(=O)OC(C)(C)O2)C(c2ccc(Cl)cc2)O1 (stereo not drawn) | 3.97% (inactive)
Cc1ccc(/C=N/Nc2cc(C)nc(NCc3ccccc3)n2)cc1 | 16% (inactive)
COc1cc(/C=N/NS(=O)(=O)c2ccc3ccccc3c2)ccc1OCc1ccc(C(=O)O)cc1 | -0.409% (inactive)
CCCCn1c(N)c(N(CCOC)C(=O)c2ccc(-c3ccc(C(C)=O)cc3)o2)c(=O)[nH]c1=O | 11% (inactive)
COc1ccc(-c2cc(N)n(S(=O)(=O)c3c(F)c(F)c(F)c(F)c3F)n2)cc1OC | 7.68% [at 17.1 µM, percent relative to cAMP agonist control] (inactive)
COc1ccc(-c2sc3ccc(OC)cc3c2C#CCCO)cc1 | 10.8% (inactive)
CCCN(CC(=O)Nc1ccccc1C)C(=O)C1CCN(c2ncnc3sc(C)c(C)c23)CC1 | 2.06% (inactive)
COc1ccc(-c2nn3c(-c4cccc(C)c4)nnc3s2)cc1OC | -25.4% (inactive)
Clc1cccc(-c2nc3ccc(Cl)cn3c2Cc2ccsc2)c1 | 4.78% (inactive)
CCOC(=O)CC1C(=O)NCCN1C(=O)c1cccc(C(F)(F)F)c1 (stereo not drawn) | 9.6% (inactive)
Cc1cc(C)c(Cn2cnc3ccccc32)c(C)c1 | 18.2% (inactive)
CCCCN(CCCC)C1=Nc2ccccc2N/C1=C(/C#N)C(=O)OCC | -1.61% (inactive)
CC(C)CNC(=O)C1Nc2ccc(OC(F)(F)F)cc2C2C=CCC12 (stereo not drawn) | -38.7% (inactive)
Cc1ccc(/C=C2/SC(=S)N(c3ccc(S(=O)(=O)Nc4nccs4)cc3)C2=O)cc1 | 15.3% (inactive)
CC(=O)NC(C)(c1ccccc1)c1nc(-c2cc(F)cc(F)c2)cs1 (stereo not drawn) | 8.31% (inactive)
Cc1oc2ccc(O)c(CN3CCCCC3)c2c1C(=O)Nc1cccc(C(F)(F)F)c1 | -12.9% [at 83.8 µM, percent relative to cAMP agonist control] (inactive)
Fc1ccc2c(-c3cccc(C(F)(F)F)c3)c(-c3ccccc3)ncc2c1 | -18.8% (inactive)
CCOc1ccc(S(=O)(=O)Nc2nc3ccccc3nc2-n2ccc(=NC(=O)c3cccs3)cc2)cc1 | 15% (inactive)

target: Rap guanine nucleotide exchange factor 3 (Homo sapiens) (UniProt O95398); experiment: Counterscreen qHTS for antagonist of cAMP-regulated guanine nucleotide exchange factor 3 (EPAC1) (AID 1645888); details: Rap1B-BODIPY-GDP nucleotide exchange, fluorescence; series mostly up to 154 µM; activity change, negative = inhibition: at the top concentration;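 further: fluorescence loss as bound BODIPY-GDP is released from Rap1B; % of control where 0% means no effect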
Method in brief: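 Measured: fluorescence of BODIPY-GDP bound to Rap1B, which falls as exchange proceeds. Conditions include 50 uM competing GDP, 5 and 30 min reads, and a later cAMP challenge for antagonist detection.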

Rap guanine nucleotide exchange factor 3 (Homo sapiens), sequence (O95398 whole entry, looked up): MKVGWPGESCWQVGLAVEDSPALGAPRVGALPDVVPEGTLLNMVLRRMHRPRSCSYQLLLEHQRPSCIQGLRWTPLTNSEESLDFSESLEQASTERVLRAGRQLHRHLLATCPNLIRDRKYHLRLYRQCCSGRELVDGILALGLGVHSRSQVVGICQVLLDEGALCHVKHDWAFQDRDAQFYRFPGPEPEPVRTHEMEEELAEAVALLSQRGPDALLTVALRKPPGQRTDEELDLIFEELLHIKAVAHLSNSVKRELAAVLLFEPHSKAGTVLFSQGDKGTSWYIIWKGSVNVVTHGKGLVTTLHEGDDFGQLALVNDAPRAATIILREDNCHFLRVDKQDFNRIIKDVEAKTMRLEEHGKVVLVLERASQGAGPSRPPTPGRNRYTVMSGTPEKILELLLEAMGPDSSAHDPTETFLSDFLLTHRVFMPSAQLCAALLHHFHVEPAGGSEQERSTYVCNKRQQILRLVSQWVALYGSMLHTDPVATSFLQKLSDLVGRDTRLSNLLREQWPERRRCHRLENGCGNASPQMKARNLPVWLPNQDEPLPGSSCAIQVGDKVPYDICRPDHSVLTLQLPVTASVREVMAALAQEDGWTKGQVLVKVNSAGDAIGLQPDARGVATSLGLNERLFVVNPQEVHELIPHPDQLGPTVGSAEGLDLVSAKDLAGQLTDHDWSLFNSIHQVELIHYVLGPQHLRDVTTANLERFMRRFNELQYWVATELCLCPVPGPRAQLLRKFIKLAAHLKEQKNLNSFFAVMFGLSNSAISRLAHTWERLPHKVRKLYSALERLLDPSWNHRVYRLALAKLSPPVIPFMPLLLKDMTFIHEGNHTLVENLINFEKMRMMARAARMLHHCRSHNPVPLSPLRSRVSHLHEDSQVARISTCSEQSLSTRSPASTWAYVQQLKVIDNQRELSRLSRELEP

Compound | activity change, negative = inhibition
COc1ccccc1[C@@]1(C)ON(c2ccccc2C(F)(F)F)C1=O | -9.33% (inactive)
O=C1C(O)=C(O)C(=O)c2ccccc21 | 77.7% (inactive)
Cc1ccccc1C(=O)Nc1ccccc1N1CCCCC1 | -1.03% (inactive)
CCCCOC(=O)CCn1c(=S)oc2ccccc21 | -15.5% (inactive)
CCOC(=O)C1=C(C)N=c2s/c(=C/c3ccc(OCC(=O)O)cc3)c(=O)n2C1c1ccc(F)cc1 (stereo not drawn) | 3.22% (inactive)
FC(F)(F)C1=Nc2cccc3cccc(c23)N1 | -3.41% (inactive)
COc1cccc(COC(=O)CSCC(=O)Nc2cccc(C)c2)c1OC | -8.9% (inactive)
CCN1CCN(c2ccc(S(=O)(=O)N3CCCCC3)cc2NC(=O)c2ccc([N+](=O)[O-])s2)CC1 | 9.23% (inactive)
COc1ccc(-c2nc(C)ncc2-c2ccc(Cl)cc2)c(O)c1 | -26.6% (inactive)
Cc1ccc(S(=O)(=O)/N=C2\C=C(NS(=O)(=O)c3ccccc3)C(=O)c3ccccc32)c(C)c1 | -5.99% [at 30.8 µM] (inactive)
COc1cc(NC(=O)c2ccccc2NS(=O)(=O)c2ccc(Cl)s2)cc(OC)c1 | -29.4% (inactive)
Cc1ccc(S(=O)(=O)N2CCN(c3ncnc4sccc34)CC2)cc1C | 6.93% (inactive)
C/C(=N/NS(=O)(=O)c1ccc(C(C)(C)C)cc1)c1ccc2c(c1)OCO2 | -17.7% [at 30.8 µM] (inactive)
O=C(Cc1c(Sc2ccccc2)c2ccccc2n1Cc1ccccc1)NCCO | 6.47% (inactive)
CN(CC(=O)Nc1ccc(F)cc1)C(=O)c1cc(-c2ccco2)nc2ccccc12 | 12.6% (inactive)
C[n+]1cccc2c(Br)ccc([O-])c21 | 6.75% (inactive)
Cc1cc(Cl)ccc1Oc1ccccc1C(=O)CC#N | -30.9% (inactive)
C#Cc1ccc([C@@H]2C=C(C(=O)NCc3ccccc3)O[C@H](OCC)[C@H]2CCCO)cc1 | -14.7% (inactive)
COc1ccc(C)cc1NC(=O)c1ccc2c(SCC(=O)O)c3c(nc2c1)CCCC3 | 24.4% (inactive)
Cc1ccc(-c2ccc(CN3C(C(C)C)C(=O)N(Cc4cn(CCC5OCCO5)nn4)CCS3(=O)=O)cc2)c(C)c1 (stereo not drawn) | -16.7% (inactive)

Compound | activity change, negative = inhibition
Cc1nc2c(OCc3ccc(C(F)(F)F)cc3)cccn2c1N(C)Cc1cccs1 | -6.01% (inactive)
CCCCC1CC2=C(C(=O)OC(C)(C)O2)C(c2ccc(Cl)cc2)O1 (stereo not drawn) | -9.04% (inactive)
Cc1ccc(/C=N/Nc2cc(C)nc(NCc3ccccc3)n2)cc1 | -8.81% (inactive)
COc1cc(/C=N/NS(=O)(=O)c2ccc3ccccc3c2)ccc1OCc1ccc(C(=O)O)cc1 | -3.86% (inactive)
CCCCn1c(N)c(N(CCOC)C(=O)c2ccc(-c3ccc(C(C)=O)cc3)o2)c(=O)[nH]c1=O | -9.14% (inactive)
COc1ccc(-c2cc(N)n(S(=O)(=O)c3c(F)c(F)c(F)c(F)c3F)n2)cc1OC | 6.6% [at 30.8 µM] (inactive)
COc1ccc(-c2sc3ccc(OC)cc3c2C#CCCO)cc1 | -11.1% (inactive)
CCCN(CC(=O)Nc1ccccc1C)C(=O)C1CCN(c2ncnc3sc(C)c(C)c23)CC1 | 0.163% (inactive)
COc1ccc(-c2nn3c(-c4cccc(C)c4)nnc3s2)cc1OC | 12.6% (inactive)
Clc1cccc(-c2nc3ccc(Cl)cn3c2Cc2ccsc2)c1 | 4.83% (inactive)
CCOC(=O)CC1C(=O)NCCN1C(=O)c1cccc(C(F)(F)F)c1 (stereo not drawn) | 26% (inactive)
Cc1cc(C)c(Cn2cnc3ccccc32)c(C)c1 | 21.4% (inactive)
CCCCN(CCCC)C1=Nc2ccccc2N/C1=C(/C#N)C(=O)OCC | 13.3% (inactive)
CC(C)CNC(=O)C1Nc2ccc(OC(F)(F)F)cc2C2C=CCC12 (stereo not drawn) | 3.77% (inactive)
Cc1ccc(/C=C2/SC(=S)N(c3ccc(S(=O)(=O)Nc4nccs4)cc3)C2=O)cc1 | 27.1% (inactive)
CC(=O)NC(C)(c1ccccc1)c1nc(-c2cc(F)cc(F)c2)cs1 (stereo not drawn) | -17.5% (inactive)
Cc1oc2ccc(O)c(CN3CCCCC3)c2c1C(=O)Nc1cccc(C(F)(F)F)c1 | 20% (inactive)
Fc1ccc2c(-c3cccc(C(F)(F)F)c3)c(-c3ccccc3)ncc2c1 | -38.9% (inactive)
CCOc1ccc(S(=O)(=O)Nc2nc3ccccc3nc2-n2ccc(=NC(=O)c3cccs3)cc2)cc1 | -32.1% (inactive)
